Experimental data as given in PubChem BioAssay AID1159580 (chemical genetic matrix, 2015).
The whole screen tested about 5,500 compounds, of which about 2,000 (36%) were called active. Inconclusive results (about 18%) are left out. Rule as the data show it: active = normalized growth mostly below about 0.91 (no sharp cut-off); inconclusive = no clear call, values can overlap the other calls; inactive = mostly above about 0.92. The list shows a part of the results.

Assay: chemical genetic growth profiling, strain panel (AID 1159580);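 also: tested at 20 µM; growth read once vehicle control cultures reached saturation at 30 °C; 1 = growth at the plate median or of vehicle wells; lower values mean less growth of the strain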
Details: S. cerevisiae deletion strains, growth OD

Measured: normalized growth

COC(=O)/C(C)=C\CC12OC(C)(C)C3CC(C=C4C(=O)c5c(O)c6c(c(CCC(C)(C)Cl)c5OC431)OC1(C)CCC(=C(C)C)C6C1)C2=O (stereo unspecified)
inactive: locus YBR021W, strain FUR4, stronger effect = lower value 0.981 | locus YBR229C, strain ROT2, stronger effect = lower value 1.02 | locus YCL029C, strain bik1, stronger effect = lower value 0.997 | locus YDL035C, strain GPR1, stronger effect = lower value 1.01 | locus YDL074C, strain BRE1, stronger effect = lower value 0.994 | locus YDL101C, strain DUN1, stronger effect = lower value 0.999 | locus YDL134C, strain PPH21, stronger effect = lower value 0.976 | locus YDL185W, strain tfp1, stronger effect = lower value 1.01 | locus YDL192W, strain arf1, stronger effect = lower value 0.985 | locus YDR101C, strain arx1, stronger effect = lower value 0.992 | locus YDR150W, strain NUM1, stronger effect = lower value 1.02 | locus YDR162C, strain NBP2, stronger effect = lower value 1.01 | locus YDR318W, strain mcm21, stronger effect = lower value 0.985 | locus YDR388W, stronger effect = lower value 1.01 | locus YDR502C, strain sam2, stronger effect = lower value 0.961 | locus YER110C, stronger effect = lower value 1.02 | locus YER155C, strain BEM2, stronger effect = lower value 1.01 | locus YER167W, strain BCK2, stronger effect = lower value 1.01 | locus YGL078C, strain dbp3, stronger effect = lower value 0.994 | locus YGL086W, strain mad1, stronger effect = lower value 0.962 | locus YGL248W, strain PDE1, stronger effect = lower value 0.98 | locus YGR135W, strain pre9, stronger effect = lower value 0.982 | locus YGR252W, strain gcn5, stronger effect = lower value 0.919 | locus YHR030C, strain SLT2, stronger effect = lower value 1.02 | locus YHR079C, strain IRE1 (second series), stronger effect = lower value 1 | locus YHR094C, strain hxt1, stronger effect = lower value 1 | locus YHR129C, strain ARP1, stronger effect = lower value 1.01 | locus YHR200W, strain rpn10, stronger effect = lower value 0.984 | locus YIL066C, strain RNR3, stronger effect = lower value 1.01 | locus YIL073C, strain SPO22, stronger effect = lower value 0.987 | locus YIL125W, strain kgd1, stronger effect = lower value 0.985 | locus YIR030C, strain dcg1, stronger effect = lower value 1.01 | locus YJL095W, strain BCK1, stronger effect = lower value 0.959 | locus YJL134W, strain LCB3, stronger effect = lower value 1.03 | locus YJL168C, strain set2, stronger effect = lower value 1.01 | locus YJL187C, strain SWE1 (second series), stronger effect = lower value 0.986 | locus YJR043C, strain POL32, stronger effect = lower value 1.02 | locus YKL009W, strain mrt4, stronger effect = lower value 0.979 | locus YKL068W, stronger effect = lower value 0.999 | locus YKL085W, strain MDH1 (second series), stronger effect = lower value 0.997 | locus YKL085W, strain MDH1, stronger effect = lower value 0.997 | locus YKR001C, strain vps1, stronger effect = lower value 0.952 | locus YLR039C, strain RIC1, stronger effect = lower value 0.957 | locus YLR058C, strain SHM2, stronger effect = lower value 1 | locus YLR102C, strain apc9, stronger effect = lower value 1.01 | locus YLR262C, strain YPT6, stronger effect = lower value 0.946 | locus YLR268W, strain sec22, stronger effect = lower value 0.975 | locus YLR330W, strain CHS5, stronger effect = lower value 1.01 | locus YLR342W, strain FKS1 (second series), stronger effect = lower value 0.957 | locus YLR371W, strain rom2, stronger effect = lower value 1.02 | locus YML016C, strain PPZ1, stronger effect = lower value 1.01 | locus YML032C, strain rad52, stronger effect = lower value 0.988 | locus YML124C, strain tub3, stronger effect = lower value 1.02 | locus YMR078C, strain ctf18, stronger effect = lower value 1 | locus YMR223W, strain ubp8, stronger effect = lower value 0.985 | locus YMR307W, strain GAS1, stronger effect = lower value 0.955 | locus YNL067W, strain RPL9B, stronger effect = lower value 1.02 | locus YNL128W, strain TEP1, stronger effect = lower value 1.04 | locus YNL153C, strain GIM3, stronger effect = lower value 1 | locus YNL233W, strain BNI4, stronger effect = lower value 0.993 | locus YNL250W, strain rad50, stronger effect = lower value 1.01 | locus YNL271C, strain bni1, stronger effect = lower value 1.01 | locus YNL298W, strain CLA4, stronger effect = lower value 1.01 | locus YNL307C, strain MCK1, stronger effect = lower value 0.981 | locus YNL322C, strain KRE1, stronger effect = lower value 1.03 | locus YNR052C, strain pop2, stronger effect = lower value 0.989 | locus YOL006C, strain TOP1, stronger effect = lower value 1.06 | locus YOL012C, strain htz1 0.7 | locus YOL147C, strain pex11, stronger effect = lower value 1 | locus YOR061W, strain CKA2, stronger effect = lower value 0.999 | locus YOR069W, strain VPS5, stronger effect = lower value 1.02 | locus YOR136W, strain idh2, stronger effect = lower value 0.987 | locus YOR144C, strain elg1, stronger effect = lower value 1 | locus YOR184W, strain ser1, stronger effect = lower value 0.977 | locus YOR316C, strain cot1, stronger effect = lower value 0.999 | locus YPR119W, strain clb2, stronger effect = lower value 1.01 | locus YPR141C, strain kar3, stronger effect = lower value 1.02 | locus YPR163C, strain tif3, stronger effect = lower value 1 | locus YPR167C, strain met16, stronger effect = lower value 0.982 | strain wtn01, stronger effect = lower value 0.969
active: locus YLR418C, strain cdc73, stronger effect = lower value 0.834
